Experimental data taken from PubChem BioAssay.
For part of these data: Results with a measured potency or affinity are listed apart. Calls of active or inactive are those of the source.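 The calls were made as follows, unless noted: active = primary screen hit whose calcium fluorescence ratio, in both repeats, exceeds the weak agonist control mean by 3 SD; inactive = the rest.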

Assays:
[1] = test system: TRPC4 beta (transient receptor potential cation channel C4), mouse; test: activators of mouse TRPC4 channel, confirmation, cell-based, Fluo4 calcium, HEK293 TRPC4beta/mu-opioid, duplicates, 10 µM (AID 2426;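 active = fluorescence ratio normalized to control raised more than 50% in primary screen plus both repeat runs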;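 as to activation: percent rise of integrated ratio over buffer wells lacking compound which define 0%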); conditions: Fluo4 calcium fluorescence, at 10 µM; stronger effect = higher value
[2] = test system: transient receptor potential cation channel C4 beta (TRPC4), mouse; test: activators of mouse TRPC4 channel, confirmation, cell-based, second round, Fluo4, HEK293 TRPC4beta/mu-opioid, 1 µM (AID 2461;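 active = primary screen active and over 50% activation in each of two duplicate runs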;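 as to activation: 0% = wells without test compound as baseline of integrated fluorescence ratio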); conditions: Fluo4 calcium fluorescence, at 1 µM; stronger effect = higher value
[3] = test system: TRPC4 (transient receptor potential cation channel C4 beta), mouse; test: positive allosteric modulators of mouse TRPC4, confirmation, cell-based, second round, Fluo-4, HEK293 TRPC4beta/mu-opioid, 1 µM (AID 2554;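 active = primary screen hit whose fluorescence ratio, in both repeats, exceeds the weak agonist control mean by 3 SD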); conditions: DAMGO EC20, Fluo-4 calcium flux, at 1 µM; stronger effect = higher value
[4] = test system: TRPC4 beta (transient receptor potential cation channel C4), mouse; test: positive allosteric modulators of mouse TRPC4, confirmation, cell-based, Fluo-4, HEK293 TRPC4beta/mu-opioid (AID 2555); conditions: DAMGO EC20, Fluo-4 calcium flux, at 10 µM; stronger effect = higher value
[5] = biological target: Short transient receptor potential channel 4 (Mus musculus) (UniProt Q9QUQ5); test: inhibitors of mouse TRPC4 channel, confirmation, cell-based, Fluo4, HEK293 TRPC4beta/mu-opioid (AID 2636;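 active = calcium signal cut by more than 3 SD below the full-agonist control yet still positive, in both repeats and the earlier primary screen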); conditions: DAMGO, Fluo4 calcium flux, at 10 µM; stronger effect = higher value
[6] = biological target: Short transient receptor potential channel 4 (Mus musculus) (UniProt Q9QUQ5); test: inhibitors of mouse TRPC4 channel, confirmation, cell-based, second round, Fluo4, HEK293 TRPC4beta/mu-opioid, 1 µM (AID 2637;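 active = calcium signal ratio cut to more than 3 SD under the fully stimulated control mean yet still positive, in both repeats and the primary screen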); conditions: Fluo4 calcium flux, DAMGO, at 1 µM; stronger effect = higher value
[7] = biological target: Short transient receptor potential channel 4 (Mus musculus) (UniProt Q9QUQ5); test: TRPC4 positive allosteric modulators, dose response, cell-based, HEK293 TRPC4/mu-opioid, Fluo-4 calcium, EC20 DAMGO (AID 434941;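 active = earlier screen potentiator hit that boosts the TRPC4 ion channel at some dose, with a dose response; inactive = no potentiation, no dose response, or not a prior hit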;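 also: calcium entry triggered by an EC20 dose of DAMGO at the co-expressed mu-opioid receptor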)
[8] = biological target: Short transient receptor potential channel 4 (Mus musculus) (UniProt Q9QUQ5); test: mouse TRPC4 channel inhibitors, dose response, cell-based, HEK293 TRPC4/mu-opioid, Fluo-4 calcium (AID 434942;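 active = primary screen inhibitor hit that blocks the TRPC4 channel at some tested dose, yielding a dose curve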)
[9] = biological target: Short transient receptor potential channel 6 (Mus musculus) (UniProt Q61143); test: inhibition of mouse TRPC6 channel, confirmation, selectivity assay for TRPC4 inhibitor project, cell-based, HEK293, membrane potential dye, duplicate (AID 434948;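 active = active in primary screen and both duplicates, each dropping signal beyond three positive-control SD with fluorescence still positive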); conditions: HEK293 TRPC6, membrane potential dye fluorescence, at 10 µM, stimulated with maximal-effect acetylcholine; stronger effect = higher value
[10] = biological target: Short transient receptor potential channel 6 (Mus musculus) (UniProt Q61143); test: activation of mouse TRPC6 channel, confirmation, selectivity assay for TRPC4 activator project, cell-based, HEK293, membrane potential dye, duplicate (AID 434950;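 active = membrane potential signal rise above negative control mean plus 3 SD in both duplicates, also active in the earlier TRPC4 screen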;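 as to activation: 0% = buffer only wells and 100% = acetylcholine maximal-effect wells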); conditions: HEK293 TRPC6, membrane potential fluorescence, at 10 µM; stronger effect = higher value
[11] = biological target: Short transient receptor potential channel 6 (Mus musculus) (UniProt Q61143); test: TRPC6 potentiation by TRPC4 potentiator hits, confirmation, selectivity assay for TRPC4 potentiator project, HEK293 cells, membrane potential dye, duplicate (AID 434952;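 active = compound raising the membrane signal above positive-control mean plus 3 SD in both repeats, and a primary screen hit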); conditions: HEK293 TRPC6, membrane potential dye fluorescence, at 10 µM, maximal acetylcholine added after compound; stronger effect = higher value
[12] = biological target: Short transient receptor potential channel 4 (Mus musculus) (UniProt Q9QUQ5); test: calcium flux activators in TRPC4/5HT1a cells, counter-screen for TRPC4 activator project, cell-based, second counter screen, HEK293 TRPC4/5HT1a, Fluo-4 (AID 434977;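 active = calcium signal rise above buffer-control mean plus 5 SD in both duplicates, and also a hit in the primary screen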;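 as to activation: plate controls were assay buffer for no effect and maximal serotonin response for full effect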); conditions: Fluo-4 calcium flux, at 10 µM; stronger effect = higher value
[13] = calcium flux inhibitors in TRPC4/5HT1a cells, confirmation, counter-screen for TRPC4 inhibitor project, cell-based, second counter screen, HEK293 TRPC4/5HT1a, Fluo-4 (AID 434978;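 active = primary screen active whose calcium signal fell more than 3 SD beyond the full-serotonin control mean in both duplicate plates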;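 also: serotonin given first at submaximal then at maximal dose after compound preincubation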); conditions: Fluo-4 calcium flux, at 10 µM, serotonin added to trigger calcium flux; stronger effect = higher value
[14] = test system: TRPC4 (mouse), co-expressed with 5HT1a in HEK293; test: calcium flux potentiators in TRPC4/5HT1a cells, confirmation, counter-screen for TRPC4 potentiator project, cell-based, second counter screen, HEK293 TRPC4/5HT1a, Fluo-4 (AID 434979;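 active = signal rise over 3 SD above mean of control wells given weak agonist, in both repeats and first screen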); conditions: Fluo-4 calcium flux, at 10 µM, serotonin added at its EC20 dose; stronger effect = higher value
[15] = calcium flux activation in mu-opioid HEK293 cells, confirmation, counter-screen for TRPC4 activator project, cell-based, HEK293 mu-opioid receptor line (AID 449723;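 active = hit in primary screen, with calcium signal over 5 SD above buffer well mean in both duplicates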;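 also: counter screen cells carry the mu-opioid receptor alone and lack TRPC4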); conditions: Fluo-4 calcium fluorescence, at 10 µM; stronger effect = higher value
[16] = calcium flux enhancement in mu-opioid HEK293 cells, confirmation, counter-screen for TRPC4 allosteric potentiator project, cell-based, HEK293 mu-opioid receptor line (AID 449724;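 active = calcium signal rise more than 3 SD above the low-dose agonist control mean, in both duplicate plates and the primary screen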); conditions: Fluo-4 calcium flux, at 10 µM, compound added before EC20 DAMGO stimulus; stronger effect = higher value

Sequence of Short transient receptor potential channel 4 (Mus musculus) (Q9QUQ5 whole entry, looked up): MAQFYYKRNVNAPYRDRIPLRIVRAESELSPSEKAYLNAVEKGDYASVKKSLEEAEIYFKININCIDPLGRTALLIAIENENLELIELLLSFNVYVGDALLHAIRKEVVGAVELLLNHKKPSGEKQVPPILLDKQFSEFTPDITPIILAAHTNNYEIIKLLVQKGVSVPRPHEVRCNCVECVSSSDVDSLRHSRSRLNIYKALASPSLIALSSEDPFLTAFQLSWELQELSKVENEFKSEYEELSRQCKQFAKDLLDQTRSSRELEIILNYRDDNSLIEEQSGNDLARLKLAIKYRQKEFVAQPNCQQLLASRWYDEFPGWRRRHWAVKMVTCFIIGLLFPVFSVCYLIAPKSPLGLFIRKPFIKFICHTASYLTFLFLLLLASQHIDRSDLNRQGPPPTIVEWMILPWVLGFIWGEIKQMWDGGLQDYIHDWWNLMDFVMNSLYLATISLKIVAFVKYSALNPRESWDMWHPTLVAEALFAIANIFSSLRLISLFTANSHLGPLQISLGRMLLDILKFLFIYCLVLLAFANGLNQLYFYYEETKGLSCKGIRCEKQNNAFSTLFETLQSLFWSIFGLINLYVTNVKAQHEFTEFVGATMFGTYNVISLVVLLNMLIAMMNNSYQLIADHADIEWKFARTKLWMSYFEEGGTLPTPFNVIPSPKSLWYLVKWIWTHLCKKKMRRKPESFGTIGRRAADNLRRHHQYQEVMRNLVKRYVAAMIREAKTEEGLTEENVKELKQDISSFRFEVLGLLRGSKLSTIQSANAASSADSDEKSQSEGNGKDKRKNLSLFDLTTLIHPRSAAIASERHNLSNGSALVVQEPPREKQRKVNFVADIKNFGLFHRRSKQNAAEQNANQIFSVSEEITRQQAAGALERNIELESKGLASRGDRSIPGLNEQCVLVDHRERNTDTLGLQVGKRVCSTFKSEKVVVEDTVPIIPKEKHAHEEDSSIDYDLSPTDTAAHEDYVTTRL
Sequence of Short transient receptor potential channel 6 (Mus musculus) (Q61143 whole entry, looked up): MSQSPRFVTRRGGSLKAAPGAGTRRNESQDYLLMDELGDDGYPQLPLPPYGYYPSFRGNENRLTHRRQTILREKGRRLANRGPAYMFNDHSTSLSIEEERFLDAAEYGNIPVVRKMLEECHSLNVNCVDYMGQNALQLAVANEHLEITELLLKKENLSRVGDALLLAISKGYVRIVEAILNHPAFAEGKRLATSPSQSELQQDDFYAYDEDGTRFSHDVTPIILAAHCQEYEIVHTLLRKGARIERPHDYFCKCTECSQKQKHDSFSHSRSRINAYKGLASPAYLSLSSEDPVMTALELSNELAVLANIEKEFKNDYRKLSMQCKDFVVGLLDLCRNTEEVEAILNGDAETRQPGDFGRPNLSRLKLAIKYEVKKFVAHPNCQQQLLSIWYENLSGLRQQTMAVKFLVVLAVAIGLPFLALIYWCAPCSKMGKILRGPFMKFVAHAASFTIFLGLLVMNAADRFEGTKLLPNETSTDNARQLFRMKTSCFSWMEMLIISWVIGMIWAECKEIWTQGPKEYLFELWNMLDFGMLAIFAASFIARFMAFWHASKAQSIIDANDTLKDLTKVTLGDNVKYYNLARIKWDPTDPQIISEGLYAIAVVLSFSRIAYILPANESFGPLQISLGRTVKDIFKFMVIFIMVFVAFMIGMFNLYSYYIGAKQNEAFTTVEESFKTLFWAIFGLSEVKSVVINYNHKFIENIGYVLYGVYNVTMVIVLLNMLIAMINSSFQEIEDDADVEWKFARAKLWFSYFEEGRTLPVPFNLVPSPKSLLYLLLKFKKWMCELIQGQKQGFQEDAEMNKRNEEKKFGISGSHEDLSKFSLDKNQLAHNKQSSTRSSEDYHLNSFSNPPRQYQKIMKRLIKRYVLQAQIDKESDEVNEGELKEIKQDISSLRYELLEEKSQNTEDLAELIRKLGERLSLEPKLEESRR

COc1ccc(CSCCN)cc1Cl
active: activation [1] 108% | activation [12] 27.1%
inactive: outcome [2] | outcome [3] | outcome [4] | outcome [5] | outcome [6] | outcome [7] | outcome [8] | outcome [9] | outcome [10] | outcome [11] | outcome [13] | outcome [14] | outcome [15] | outcome [16]

CCOC(=O)C1(CC2CC2)CCN(Cc2cnc(-c3ccccc3C)nc2)CC1
inactive: outcome [1] | outcome [2] | outcome [3] | outcome [4] | outcome [5] | outcome [6] | outcome [7] | outcome [8] | outcome [9] | outcome [11] | outcome [12] | outcome [13] | outcome [14] | outcome [15] | outcome [16]
active: activation [10] 59.5%

CCCCN1/C(=C/c2ccc3ccccc3[n+]2CC)Sc2ccccc21
inactive: outcome [2] | outcome [3] | outcome [4] | outcome [5] | outcome [6] | outcome [7] | outcome [8] | outcome [9] | outcome [10] | outcome [11] | outcome [13] | outcome [14] | outcome [16]
active: activation [1] 412% | activation [12] 154% | activation [15] 271%

COc1ccc(CN2CCC(n3nccc3NC(=O)CCc3ccccc3)CC2)c(C)c1C
active: activation [1] 68% | activation [10] 72%
inactive: outcome [2] | outcome [3] | outcome [4] | outcome [5] | outcome [6] | outcome [7] | outcome [8] | outcome [9] | outcome [11] | outcome [12] | outcome [13] | outcome [14] | outcome [15] | outcome [16]

CCN1CCN(c2ccc(S(=O)(=O)N3CCCCC3)cc2NC(=O)c2cccc(Cl)c2)CC1
active: activation [1] 63% | potentiation [3] 9% | potentiation [4] 7% | activation [12] 17.8% | potentiation [14] 14.7%
inactive: outcome [2] | outcome [5] | outcome [6] | outcome [7] | outcome [8] | outcome [9] | outcome [10] | outcome [11] | outcome [13] | outcome [15] | outcome [16]

COc1ccc(N2CCN(Cc3nc4ccccc4n3C)CC2)cc1
inactive: outcome [2] | outcome [3] | outcome [4] | outcome [5] | outcome [6] | outcome [7] | outcome [8] | outcome [9] | outcome [10] | outcome [11] | outcome [12] | outcome [13] | outcome [14] | outcome [15] | outcome [16]
active: activation [1] 154%

Cc1ccc2[nH]c3c(N4CCc5ccccc5C4)ncnc3c2c1
inactive: outcome [1] | outcome [2] | outcome [3] | outcome [4] | outcome [5] | outcome [6] | outcome [7] | outcome [8] | outcome [9] | outcome [10] | outcome [11] | outcome [12] | outcome [13] | outcome [14] | outcome [15] | outcome [16]

COC(=O)NCC(c1ccc2c(c1)OCO2)N1CCN(c2ccccc2)CC1 (stereo not drawn)
inactive: outcome [3] | outcome [4] | outcome [5] | outcome [6] | outcome [7] | outcome [8] | outcome [9] | outcome [11] | outcome [12] | outcome [13] | outcome [14] | outcome [15] | outcome [16]
active: activation [1] 201% | activation [2] 99% | activation [10] 33%

CCCN(CCC)CCCNC(=O)CNC(=O)c1nn(-c2ccc(OC)cc2)c(=O)c2ccccc12
inactive: outcome [2] | outcome [3] | outcome [4] | outcome [5] | outcome [6] | outcome [7] | outcome [8] | outcome [9] | outcome [10] | outcome [11] | outcome [13] | outcome [14] | outcome [15] | outcome [16]
active: activation [1] 65% | activation [12] 24.9%

O=C(NCCc1ccccn1)c1ccc(COc2ccccc2)o1
active: activation [10] 35% | activation [12] 58.4%
inactive: outcome [1] | outcome [2] | outcome [3] | outcome [4] | outcome [5] | outcome [6] | outcome [7] | outcome [8] | outcome [9] | outcome [11] | outcome [13] | outcome [14] | outcome [15] | outcome [16]

Cc1ccccc1N1CC(O)(c2ccccc2)[N+]2=C1SCC2 (stereo not drawn)
active: activation [1] 73% | activation [10] 39%
inactive: outcome [2] | outcome [3] | outcome [4] | outcome [5] | outcome [6] | outcome [7] | outcome [8] | outcome [9] | outcome [11] | outcome [12] | outcome [13] | outcome [14] | outcome [15] | outcome [16]

Cn1c(N2CCN(C(=O)Nc3ccc(F)cc3)CC2)nc2ccccc21
active: activation [1] 51% | activation [12] 22.1%
inactive: outcome [2] | outcome [3] | outcome [4] | outcome [5] | outcome [6] | outcome [7] | outcome [8] | outcome [9] | outcome [10] | outcome [11] | outcome [13] | outcome [14] | outcome [15] | outcome [16]

COc1cccc(CN2CCNC(=O)C2CC(=O)N(C)CCc2ccccn2)c1 (stereo not drawn)
inactive: outcome [3] | outcome [4] | outcome [5] | outcome [6] | outcome [7] | outcome [8] | outcome [9] | outcome [10] | outcome [11] | outcome [13] | outcome [14] | outcome [15] | outcome [16]
active: activation [1] 186% | activation [2] 92% | activation [12] 39%

CCOC(=O)c1ccc(NC(=O)NCCc2cnc[nH]2)cc1
active: activation [1] 147% | activation [2] 136% | activation [10] 38% | activation [12] 90.7%
inactive: outcome [3] | outcome [4] | outcome [5] | outcome [6] | outcome [7] | outcome [8] | outcome [9] | outcome [11] | outcome [13] | outcome [14] | outcome [15] | outcome [16]

Fc1ccc(-n2cc(CNCCc3cccnc3)c(-c3ccccc3Cl)n2)cc1
active: activation [1] 153% | activation [10] 31%
inactive: outcome [2] | outcome [3] | outcome [4] | outcome [5] | outcome [6] | outcome [7] | outcome [8] | outcome [9] | outcome [11] | outcome [12] | outcome [13] | outcome [14] | outcome [15] | outcome [16]

Cc1cccc(NC(=S)NCC(c2ccccc2)N(C)C)c1 (stereo not drawn)
inactive: outcome [3] | outcome [4] | outcome [5] | outcome [6] | outcome [7] | outcome [8] | outcome [9] | outcome [11] | outcome [12] | outcome [13] | outcome [14] | outcome [15] | outcome [16]
active: activation [1] 176% | activation [2] 152% | activation [10] 39.5%

O=C(NCc1ccccc1)C1=C[C@H](c2ccccc2)C[C@H](OCc2ccc(CO)cc2)O1
active: activation [1] 300% | activation [10] 27% | activation [12] 178%
inactive: outcome [2] | outcome [3] | outcome [4] | outcome [5] | outcome [6] | outcome [7] | outcome [8] | outcome [9] | outcome [11] | outcome [13] | outcome [14] | outcome [15] | outcome [16]

NCCNC(=O)c1c(NC(=O)c2ccccc2)sc2c1CCCC2
inactive: outcome [2] | outcome [3] | outcome [4] | outcome [5] | outcome [6] | outcome [7] | outcome [8] | outcome [9] | outcome [10] | outcome [11] | outcome [12] | outcome [13] | outcome [14] | outcome [15] | outcome [16]
active: activation [1] 165%
